Screening results as filed in PubChem.
TDP1 cell CPT: growth inhibition of DT40 Tdp1-/-;hTDP1 cells with camptothecin (screen for TDP1 inhibitors); chicken DT40 Tdp1-/-;hTDP1 cells + 20 nM CPT, ATP luminescence, 48 h; 420,000 compounds, 12% hits; Potency, µM (titrated, usually from 46.2 µM), inactives show at the highest dose activity change, negative = growth inhibition, most hits filed as inhibitors; also: potency is read from the fitted curve at half-maximal effect; nearly all actives have a fitted effect of over 55% in size
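Chicken DT40 Tdp1-/- cells stably complemented with human TDP1 were seeded at 400 cells/well in medium containing 20 nM camptothecin, exposed to pin-transferred compounds, and grown at 37 °C for at least 48 hr. Viability was read as ATP luminescence.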
ELG1 repair inh: inhibitors of ELG1-dependent DNA repair in HEK293T cells; Potency, µM (series often up to 46.1 µM), without a hit: at the highest dose activity change, negative = inhibition, hits mostly inhibitors; AID 504467; 330,000 compounds, 2.3% hits; HEK293T ELG1-luciferase reporter, luminescence, 16 h; DNA damage induced by 5-fluorouridine; also: potency is read from the fitted curve at half-maximal effect; nearly all actives have a fitted effect of over 55% in size
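DMSO vehicle served as the neutral condition. Each well held 2,000 cells given 5-fluorouridine plus compound; after 16 hr at 37 °C/5% CO2, ONE-Glo was added and luciferase measured 30 min later.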
VP16 counter: inhibits Gal4-VP16 luciferase reporter, ROR gamma counter-screen; Drosophila S2 Gal4-VP16 UAS-luciferase, luminescence, 20 h; Potency, µM (doses to about 53.6 µM), without a hit: top-dose activity, negative = inhibition, actives largely listed as inhibitors; 310,000 compounds, 3.5% hits; AID 2546;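 also: Gal4-VP16 expression switched on by copper sulfate through the metallothionein promoter; potency is read from the fitted curve at half-maximal effect; nearly all actives have a fitted effect of over 50% in size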
RORgamma inh: ROR gamma (mouse) transcription inhibition | Potency, µM (top dose mostly 53.6 µM), for inactives: top-dose activity change, negative = inhibition, most hits filed as inhibitors | Drosophila S2 Gal4-RORgamma UAS-luciferase reporter, 20 h | 310,000 compounds, 5.4% hits; also: potency is read from the fitted curve at half-maximal effect; nearly all actives have a fitted effect of over 60% in size
Target sequence (P51450 whole entry, looked up, the tested form may be a part): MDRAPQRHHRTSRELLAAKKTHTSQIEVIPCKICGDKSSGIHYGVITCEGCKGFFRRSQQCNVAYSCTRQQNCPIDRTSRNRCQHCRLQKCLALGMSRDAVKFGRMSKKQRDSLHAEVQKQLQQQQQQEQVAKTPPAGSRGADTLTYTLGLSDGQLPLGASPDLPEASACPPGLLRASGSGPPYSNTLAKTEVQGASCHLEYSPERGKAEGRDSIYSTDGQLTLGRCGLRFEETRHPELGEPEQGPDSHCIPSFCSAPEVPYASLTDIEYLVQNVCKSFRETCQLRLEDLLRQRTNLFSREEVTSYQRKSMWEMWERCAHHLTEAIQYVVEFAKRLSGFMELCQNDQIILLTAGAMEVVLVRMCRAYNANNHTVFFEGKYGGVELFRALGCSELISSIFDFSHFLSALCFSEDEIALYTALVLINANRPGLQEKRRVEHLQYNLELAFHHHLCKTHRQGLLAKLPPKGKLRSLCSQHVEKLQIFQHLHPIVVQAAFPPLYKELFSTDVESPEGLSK
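ROR gamma transcriptional activity was tracked as Gal4-UAS luciferase output in stably transfected Drosophila Schneider cells, with compound added 1 hr before 700 uM copper sulfate induction and a 20 hr ambient-temperature incubation.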
IL-1B inflam inh: blocks inflammasome-driven IL-1 beta release. 360,000 compounds, 4.7% hits. THP-1 LPS/ATP IL-1B secretion, AlphaLISA, 16 h; active compounds read low. activity change, % at 57.5 µM. AID 743279; in the data active = activity change below about -50%; inconclusive = mostly about -30% to -49%
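THP-1 cells pretreated 1 hr with compounds (up to 57.5 uM final), then stimulated with LPS (250 ng/mL final) plus ATP (1.25 mM final); secreted IL-1B measured by AlphaLISA after 16 hr, decreased signal indicating inhibition.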
TDP1 cell noCPT: qHTS for Inhibitors of human tyrosyl-DNA phosphodiesterase 1 (TDP1): qHTS in cells in absence of CPT; Potency, µM (series often up to 46.2 µM), inactives show top-dose activity change, negative = growth inhibition, usual class: inhibitors; DT40 Tdp1-/- hTDP1 cells, no CPT, ATP luminescence, 48 h; 420,000 compounds, 15% hits; also: potency is read from the fitted curve at half-maximal effect; nearly all actives have a fitted effect of over 55% in size
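Growth of hTDP1-complemented DT40 Tdp1-knockout cells is measured by ATP luminescence after at least 48 hr compound exposure at 37 °C, with DMSO substituting for the 20 nM CPT used in the parallel screen.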
* hit, by the source's call; u = inconclusive; x = no result shown. Only some compounds are listed: those with a hit (about 21% of all), similar ones and a draw of the others. Unless noted, calls follow the shape of the dose curve; as a rule, active = well fitted curve in the direction sought with a large enough effect; inconclusive = small, poorly fitted or top-dose-only effect, or another doubt; inactive = no such curve, though single readings can be large; an effect the other way counts as inactive or inconclusive. % is scaled to controls: 0 for no effect and ±100 for the full control effect.

SMILES	TDP1 cell CPT	ELG1 repair inh	VP16 counter	RORgamma inh	IL-1B inflam inh	TDP1 cell noCPT
O=[N+]([O-])c1ccc(NN=Cc2ccc3c(c2)OCO3)nc1	-3.8%	x	x	x	-15.9	u
COc1cccc(-c2nc(S(=O)(=O)c3ccc(C)cc3)c(N3CCCCC3)o2)c1	20.6µM*	x	x	x	x	18.4µM*
CSc1ccc(CCNC(=O)c2ccc(-n3c(C)cc4c3CCCC4)cc2)cc1	20.6µM*	x	x	x	x	18.4µM*
COCCCNC(=O)c1cc(Nc2ccc(OC)cc2OC)nc2ccccc12	u	-13.6%	-1.3%	19.9%	-4.8	u
COCCNC(=O)NC(=O)CN1CCCc2ccccc21	-11.8%	2.8%	-11.4%	2.0%	18.5	-7.9%
Cc1cccc(Cl)c1NC(=S)NCCc1ccccn1	0.2%	-3.0%	u	u	-3.3	-3.6%
CCc1ccc(S(=O)(=O)Nc2c(C)nn(C)c2C)cc1	11.2µM*	u	u	u	19.4	11.2µM*
OC(c1ccc(F)cc1)C(CN1CCOCC1)c1ccccc1 (configuration not stated)	-29.6%	8.8%	-7.2%	-15.8%	18.6	u
CC1(C)CC(=O)C(C(=O)/C=C/c2ccco2)C(=O)C1	14.6µM*	15.0%	-10.9%	0.3%	-13.8	20.6µM*
CC(Oc1ccccc1)C(=O)Nc1ccccc1C(=O)OCc1cc(=O)n2nc(C(C)C)sc2n1 (configuration not stated)	u	x	x	x	x	20.6µM*
O=C(CC(CC(=O)c1ccccc1)c1ccccn1)c1ccccc1	u	x	x	x	3.3	14.6µM*
Cc1ccccc1OCC(=O)Nc1ccc(OCc2cc(=O)n3ccsc3n2)cc1	0.1%	x	x	x	x	-20.5%
CC(=O)N1CCC2(CCCN(C(c3ccccc3)c3ccccc3)C2)CC1	u	x	12.4%	13.1%	x	u
O=C(NCCCN1CCN(c2cccc(Cl)c2)CC1)c1ccc2nc(Cc3ccccc3)oc2c1	23.1µM*	x	x	x	x	14.6µM*
Cc1cc(C)c(S(=O)(=O)/N=C2\C=C(Nc3ccc(C(=O)O)cc3)C(=O)c3ccccc32)c(C)c1	3.66µM*	3.26µM*	10µM*	u	-104.3*	3.66µM*
CCNc1ncc2nc(-c3ccc(F)cc3)c(=O)n(CCOC)c2n1	-21.6%	x	4.1%	3.0%	x	-2.8%
CC(NC(=O)COC(=O)C12CC3CC(CC(Br)(C3)C1)C2)c1ccccc1 (configuration not stated)	-26.7%	4.8%	x	x	8.9	-29.6%
COc1cc2c(cc1OC)-c1nnc(-c3cccs3)n1C(C)(C)C2	u	x	x	x	-10.0	u
O=C(NNC(=O)c1cc2ccccc2cc1O)c1cccs1	23.1µM*	u	u	20µM*	175.9	u
O=C1CCc2cccc(O)c2N1	13.5%	x	x	x	22.7	-3.5%
CCCCCN(C(=O)CCC(=O)OCc1ccc(Cl)cc1Cl)c1c(N)n(CCCC)c(=O)[nH]c1=O	u	-16.5%	x	x	-65.8*	u
CCOC(=O)c1c(C)n(C)c2c1cc(OC(C)=O)c1ccccc12	0.8%	-4.5%	-6.0%	14.6%	29.3	u
CCCCN(CC)CCNC(=O)C1CCN(c2nnc(C)c3c(C)n(-c4ccc(C)cc4)nc23)CC1	u	x	x	x	x	20.6µM*
Nc1c(S(=O)(=O)c2ccccc2)c2nc3ccccc3nc2n1/N=C/c1cccc(O)c1	14.6µM*	u	-1.3%	-2.1%	-71.8*	23.1µM*
Cn1c(=O)n(C)c2cc(NC(=O)c3ccc(F)cc3)c(Br)cc21	4.5%	10.4%	x	x	-20.4	-20.8%
SMILES	TDP1 cell CPT	ELG1 repair inh	VP16 counter	RORgamma inh	IL-1B inflam inh	TDP1 cell noCPT
CSc1ccc(/C=C2\C=Cc3cc([N+](=O)[O-])ccc32)cc1	11.2µM*	x	x	x	x	15.8µM*
COc1ccc(-n2c(=S)[nH]c3cc(C(=O)NCCCN4CCCC4=O)ccc3c2=O)c(OC)c1	-15.2%	-0.6%	-18.4%	u	7.7	3.9%
O=c1oc2ccccc2n1CCn1c2ccccc2c2nc3ccccc3nc21	16.4µM*	u	u	u	-21.0	5.8µM*
COc1cccc(/C=N/n2cnc3ccccc32)c1OC	u	u	u	-38.1%	-15.0	u
Cc1cc(CN2CCN(c3ccccc3F)CC2)cs1	-28.5%	x	x	x	x	u
CN(C)c1ccc(CNC(=O)C2(C)Cc3c(-c4cccc(C(N)=O)c4)ccnc3O2)cc1 (configuration not stated)	14.6µM*	x	x	x	63.5	u
CCc1cc2ccc(C)cc2nc1SCC(=O)N1CCN(C(=O)c2ccco2)CC1	u	u	5.2%	-13.5%	u	18.4µM*
CNC[C@H](Cc1ccccc1)NC[C@@H](Cc1cccc2ccccc12)NCCc1ccc(C)cc1	18.4µM*	u	u	u	-106.5*	14.6µM*
O=C(NC12CC3CC(CC(C3)C1)C2)c1ccc(-c2ccc(Cl)cc2)o1	23.1µM*	u	-12.8%	19.1%	-27.3	18.4µM*
Cc1onc(-c2c(F)cccc2Cl)c1C(=O)Nc1cc(S(=O)(=O)N2CCCCC2)ccc1O	16.4µM*	x	x	x	-17.1	16.4µM*
CC(C)Oc1ccc(CN=C(N)N=C(N)N)cc1Cl	u	-6.3%	-4.3%	7.4%	-27.5	13µM*
COc1cc(C(=O)Nc2nc3ccc(C)cc3s2)ccc1OCc1c(C)noc1C	17.8µM*	u	0.0%	-9.7%	-5.6	17.8µM*
CC(=O)NN1C(=O)c2ccc3c4c(ccc(c24)C1=O)C(=O)N(NC(C)=O)C3=O	u	u	11.2µM*	11.2µM*	82.5	u
CCOc1ccc(-n2c(SCC(=O)N3CCCCC3)nc3c([nH]c4ccccc43)c2=O)cc1	-29.6%	x	x	x	x	u
Cc1noc(C)c1C1(O)CCCCCCCCCCC1	-28.3%	-5.9%	-0.9%	-33.0%	55.9	u
CCCn1c(SC(C)C(=O)NC2CCCC(C)C2C)n[nH]c1=O (configuration not stated)	u	x	x	x	5.3	u
CC(C)C(=O)Nc1ccc2nc(SCC(=O)N3CCOCC3)sc2c1	-25.7%	x	x	x	x	u
COc1ccc(OCC(=O)Nc2sc3c(c2C(=O)NCC2CCCO2)CCC3)cc1 (configuration not stated)	u	16.4µM*	-10.9%	9.6%	2.4	u
C#CCOCCOCCOCCNc1nc(N2CCN(C(=O)[C@H]([C@@H](C)O)n3cc(CCCCN)nn3)CC2)nc(N2CCN(C(=O)[C@H](CCCCN)n3cc(CC(C)O)nn3)CC2)n1 (some centres not stated)	-19.1%	1.2%	x	x	-9.9	-6.2%
